# Inconclusive results are not listed. A number with no mark means an inactive call. The source made the active and inactive calls. Calls follow the shape of the dose curve; as a rule, active = well fitted inhibition curve with a large enough effect; inconclusive = small, poorly fitted or top-dose-only effect; inactive = flat fitted curve, though single readings scatter. Bridge positions count the residues as written; N and C are the ends. Square brackets hold non-standard residues; d marks the D form. Side chains are listed from the residue outwards. Peptide text beside a SMILES is read from it. * marks the point of attachment. Phg(4-OMe) = COc1ccc([C@H](N)C(=O)O)cc1; d(aIle) = CC[C@H](C)[C@@H](N)C(=O)O; d(aThr) = C[C@@H](O)[C@@H](N)C(=O)O; NMeF = CN[C@@H](Cc1ccccc1)C(=O)O; Isobutyryl = CC(C)C(=O)*
# Assay: qHTS assay for small molecule disruptors of mitochondrial membrane potential screened against the NCATS CANVASS Library (AID 1347389); also: nearly all actives have a fitted effect of over 60% in size
# Conditions: HepG2 mitochondrial membrane potential, m-MPI red/green ratio, 1.5 h; series mostly up to 46.1 µM; activity change, negative = depolarization: at the top concentration
# Procedure, shortened: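 Cells (HepG2) seeded the day before received compound or DMSO for 1 hr, then Mito-MPS dye for 30 min at 37C; emission at 590 nm over 535 nm gave the polarization signal.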
# % is scaled to controls: 0 for no effect and ±100 for the full control effect; potency is read from the fitted curve at half-maximal effect.
SMILES,Potency,"activity change, negative = depolarization [%]"
Cc1occ2c1C(=O)c1c(cc(O)c(O)c1O)C2=O,7.41 µM (active),–
O=C1CC2OCC=C3CN4C5CC3C2[C@@H]2N1c1ccccc1[C@]52C[C@@H]4C1=C[C@H]2C3CC4N(CC[C@@]45c4ccccc4N(C1=O)[C@@H]25)C/C3=C/CO (stereo not given in full),–,-14.7
CCC(=O)CCCCC[C@@H]1NC(=O)[C@H]2CCCCN2C(=O)[C@H](C(C)C)NC(=O)[C@H](Cc2cn(OC)c3ccccc23)NC1=O,–,-19.3
C/C(=C\[C@H](C)C(=O)CCCC1CC(=O)NC(=O)C1)[C@@H]1OC(=O)/C=C/CC/C=C/[C@H](O)[C@@H](O)[C@@H]1C,–,4.6
C/C=C(/C)c1c(Cl)c(O)c(C)c2c1Oc1c(Cl)c(O)c(Cl)c(C)c1C(=O)O2,8.31 µM (active),–
C=C[C@@]1(C)CC[C@@H]([C@H](C)C(=O)/C=C/C(C)(C)O)O1,–,-12.5
C=C1CC[C@@H](O[C@H]2C[C@@](O)([C@H](C)NC(=O)c3[nH]c(C)c(Cl)c3Cl)[C@H](O)[C@@H](C)O2)[C@@H]2C=C[C@H](C)C(/C(O)=C3/C(=O)[C@H](C(C)C)N([C@@H]4O[C@H](C)[C@H](OC(N)=O)[C@H](OC(C)=O)[C@@H]4OC)C3=O)[C@@H]12 (stereo not given in full),16.6 µM (active),–
COc1ccc([C@@H]2CC(=O)c3c(cc(O)c(C/C=C(\C)CCC=C(C)C)c3O)O2)cc1,3.84 µM (active),–
O=c1cc(-c2ccc(O)c(O)c2)oc2cc(O[C@@H]3O[C@H](CO)[C@@H](O)[C@H](O)[C@H]3O)cc(O)c12,8.31 µM (active),–
CC[C@H](C)[C@H]1NC(=O)[C@@H](NC(=O)C(C)C)[C@@H](C)OC(=O)[C@H](COC(=O)CNC(C)=O)NC(=O)[C@@H]([C@@H](C)O)NC(=O)[C@H](Cc2ccccc2)N(C)C(=O)[C@H](c2ccc(OC)cc2)NC1=O (Isobutyryl-T[d(aIle)][Phg(4-OMe)][NMeF][d(aThr)]S([Gly-Ac]); ester 1-C),–,-20.1

# From PubChem BioAssay (NCATS)
